In PubChem BioAssay (NCATS):
Records with an inconclusive call do not appear. Entries that show only a call come without a potency. Active and inactive are the calls of the source. Calls follow the shape of the dose curve; as a rule, active = well fitted curve in the direction sought with a large enough effect in the repeat runs; inconclusive = weak or mixed curves; inactive = no such curve, though single readings can be large; an effect the other way counts as inactive or inconclusive.

Target: Cytochrome P450 2D6 (Homo sapiens) (UniProt P10635)
Assay: Cytochrome P450 family 2 subfamily D member 6 (CYP2D6) small molecule antagonists: luciferase biochemical (cell-free) qHTS assay (AID 1645840); also: nearly all actives have a fitted effect of over 55% in size
Conditions: P450-Glo CYP2D6 enzyme, luciferin luminescence, 1 h; series mostly up to 57.4 µM
Summary of the method: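 P450-Glo CYP2D6 system: proluciferin substrate converted by enzyme to luciferin, read by luminescence proportional to activity. Enzyme-substrate mix with compound 10 min at room temperature, then NADPH regeneration 1 h before detection reagent.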
Potency is read from the fitted curve at half-maximal effect.

Chain of Cytochrome P450 2D6 (Homo sapiens) (P10635 whole entry, looked up): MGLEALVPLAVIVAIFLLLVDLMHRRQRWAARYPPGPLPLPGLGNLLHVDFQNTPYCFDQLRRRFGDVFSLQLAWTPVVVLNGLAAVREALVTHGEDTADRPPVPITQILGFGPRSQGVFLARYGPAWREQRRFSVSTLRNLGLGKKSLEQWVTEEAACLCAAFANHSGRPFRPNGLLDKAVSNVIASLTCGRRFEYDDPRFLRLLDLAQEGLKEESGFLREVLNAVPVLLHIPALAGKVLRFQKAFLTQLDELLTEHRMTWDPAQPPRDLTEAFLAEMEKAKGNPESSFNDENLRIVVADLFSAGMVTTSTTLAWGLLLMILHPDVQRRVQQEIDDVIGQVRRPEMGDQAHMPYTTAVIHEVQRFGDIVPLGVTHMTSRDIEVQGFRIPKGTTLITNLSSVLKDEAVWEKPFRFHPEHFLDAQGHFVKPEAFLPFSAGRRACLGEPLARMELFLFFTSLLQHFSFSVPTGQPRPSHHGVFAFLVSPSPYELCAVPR

Structure (SMILES)	Potency
COc1ccc(OC)c(/C=C(\C#N)c2nc3ccccc3c(=O)[nH]2)c1	inactive
Nc1nc(Nc2ccc3c(c2)CC[C@@H](N2CCCC2)CC3)nn1-c1cc2c(nn1)-c1ccccc1CCC2	5.35 µM (active)
O=C(O)[C@@H]1CCCN1	inactive
CC[C@H]1OC(=O)[C@H](C)[C@@H](O[C@H]2C[C@@](C)(OC)[C@@H](O)[C@H](C)O2)[C@H](C)[C@@H](O[C@@H]2O[C@H](C)C[C@H](N(C)C)[C@H]2O)[C@](C)(OC)C[C@@H](C)C(=O)[C@H](C)[C@@H](O)[C@]1(C)O	inactive
Cc1ccnc(NC(c2cc(C)ccc2O)c2ccc3cccnc3c2O)c1 (centres undefined)	inactive
CN[C@@H](C)C(=O)N[C@H](C(=O)N1CCC[C@H]1c1nc(C(=O)c2ccc(F)cc2)cs1)C1CCCCC1	inactive
C[C@@H]1C[C@H]2[C@@H]3C[C@H](F)C4=CC(=O)C=C[C@]4(C)[C@@]3(F)[C@@H](O)C[C@]2(C)[C@@]1(O)C(=O)COC(=O)C(C)(C)C	inactive
O=C(CSc1nc(-c2ccc(F)cc2)nc2c1Cc1ccccc1O2)Nc1cccc(C(=O)O)c1	inactive
COc1ccc(C=CC(=O)O)cc1	inactive
Cc1cc(Cl)ccc1NC(=O)Cn1nc(C)c2c(C)n(-c3ccccc3)nc2c1=O	inactive
CCn1c(N)c(C(=O)NC)c(=O)c2ccc(C#C[C@@](C)(O)COC)nc21	inactive
N[C@@H]1CCCCN(c2c(F)cc3c(=O)c(C(=O)O)cn(C4CC4)c3c2Cl)C1	inactive
CC(C)[C@H](N)C(=O)O	inactive
CCC=CCC=CCC=CCCCCCCCC(=O)O	inactive
CN(CCCCCCCCCCN(C)C(=O)Oc1cccc([N+](C)(C)C)c1)C(=O)Oc1cccc([N+](C)(C)C)c1	inactive
C=CC1=C(C(=O)O)N2C(=O)[C@@H](NC(=O)/C(=N\OCC(=O)O)c3csc(N)n3)[C@H]2SC1	inactive
NCCNc1ccc(NCCN)c2c1C(=O)c1ccncc1C2=O	2.68 µM (active)
Cc1cc2c(F)c(Oc3ncnn4cc(OC[C@@H](C)OC(=O)[C@H](C)N)c(C)c34)ccc2[nH]1	10.7 µM (active)
CN[C@@H]1[C@@H](O)[C@@H](O[C@@H]2[C@@H](O)[C@H](O[C@H]3O[C@H]([C@@H](C)NC)CC[C@H]3N)[C@@H](N)C[C@H]2N)OC[C@]1(C)O	inactive

Target: Cytochrome P450 3A4 (Homo sapiens) (UniProt P08684)
Assay: Cytochrome P450 family 3 subfamily A member 4 (CYP3A4) small molecule antagonists: luciferase qHTS assay (AID 1645841); also: nearly all actives have a fitted effect of over 45% in size
Conditions: P450-Glo CYP3A4 enzyme assay, luciferin luminescence; series mostly up to 57.4 µM
Summary of the method: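 Luminescent CYP3A4 activity readout: compounds plus enzyme-substrate mix 10 min at room temperature, reaction started with NADPH regenerating system for 1 h, stopped with detection reagent, read after 20 min. Ketoconazole served as control.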

Chain of Cytochrome P450 3A4 (Homo sapiens) (P08684 whole entry, looked up): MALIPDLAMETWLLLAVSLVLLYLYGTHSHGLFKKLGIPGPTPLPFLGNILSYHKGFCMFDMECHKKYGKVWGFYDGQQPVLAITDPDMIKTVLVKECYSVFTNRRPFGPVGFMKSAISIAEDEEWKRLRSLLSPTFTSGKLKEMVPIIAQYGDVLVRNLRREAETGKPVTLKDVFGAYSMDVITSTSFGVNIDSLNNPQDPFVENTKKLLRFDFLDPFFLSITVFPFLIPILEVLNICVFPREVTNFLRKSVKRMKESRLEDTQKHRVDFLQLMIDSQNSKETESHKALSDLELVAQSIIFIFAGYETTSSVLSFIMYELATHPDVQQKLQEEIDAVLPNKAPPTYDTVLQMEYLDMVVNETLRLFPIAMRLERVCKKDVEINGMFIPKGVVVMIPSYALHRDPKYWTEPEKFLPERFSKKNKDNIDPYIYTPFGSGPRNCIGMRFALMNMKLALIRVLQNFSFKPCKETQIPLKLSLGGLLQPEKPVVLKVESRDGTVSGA

Structure (SMILES)	Potency
CC(C)OCc1cc(CN2CCN(c3ccccc3)CC2)c(O)c2ncccc12	inactive
Cc1nc2c(-c3ccccc3)c(C)[nH]n2c(=O)c1Cc1ccc(Br)cc1	inactive
C[S+](=O)([O-])Nc1ccc(-c2ccc3nc(-c4cccc(OC(F)(F)F)c4)[nH]c3c2)cc1	inactive
CCc1ccc(CNC(=O)C2CCCN(c3nnc(C)c4c(C)n(-c5ccccc5)nc34)C2)cc1 (centres undefined)	1.9 µM (active)
Oc1ccc(C2(c3ccccc3F)CCC(F)(F)CC2)cc1	12 µM (active)

Target: Cytochrome P450 2C9 (Homo sapiens) (UniProt P11712)
Assay: Cytochrome P450 family 2 subfamily C member 9 (CYP2C9) small molecule antagonists: luciferase biochemical (cell-free) qHTS assay (AID 1645842); also: nearly all actives have a fitted effect of over 55% in size
Conditions: P450-Glo CYP2C9 enzyme assay, luciferin luminescence; series mostly up to 57.4 µM
Summary of the method: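 P450-Glo CYP2C9 system: proluciferin substrate with enzyme in mix containing 0.4% BSA, 10 min at room temperature, then NADPH regeneration solution added and incubated 1 h at 37C. Detection reagent stopped reaction; luminescence read after 20 min as RLU.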

Chain of Cytochrome P450 2C9 (Homo sapiens) (P11712 whole entry, looked up): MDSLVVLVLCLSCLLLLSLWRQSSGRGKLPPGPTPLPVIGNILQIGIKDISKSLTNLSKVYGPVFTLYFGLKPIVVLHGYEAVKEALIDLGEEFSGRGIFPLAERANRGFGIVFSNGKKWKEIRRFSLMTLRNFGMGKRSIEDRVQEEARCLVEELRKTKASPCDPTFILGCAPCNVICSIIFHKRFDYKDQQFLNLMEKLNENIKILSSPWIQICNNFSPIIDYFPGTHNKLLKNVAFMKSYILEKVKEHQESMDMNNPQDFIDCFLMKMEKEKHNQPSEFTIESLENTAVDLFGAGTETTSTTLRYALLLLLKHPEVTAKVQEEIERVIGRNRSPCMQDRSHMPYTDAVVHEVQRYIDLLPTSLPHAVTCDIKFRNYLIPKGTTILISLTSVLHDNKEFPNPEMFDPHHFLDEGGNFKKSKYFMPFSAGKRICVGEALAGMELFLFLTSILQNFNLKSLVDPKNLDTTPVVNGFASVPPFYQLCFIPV

Structure (SMILES)	Potency
COc1ccc(OC)c(/C=C(\C#N)c2nc3ccccc3c(=O)[nH]2)c1	1.51 µM (active)
CCOCCCNC(=O)CCC(=O)NNc1nc2ccccc2c2nc(-c3ccccc3)nn12	3.38 µM (active)
COCCCNC(=O)CCC(=O)NNc1nc2ccccc2c2nc(-c3ccccc3)nn12	9.52 µM (active)
O=C(O)[C@@H]1CCCN1	inactive
COc1cc(NC(=O)CSc2nc3ccccc3nc2Cc2ccccc2OC)cc(OC)c1	0.301 µM (active)
CC[C@H]1OC(=O)[C@H](C)[C@@H](O[C@H]2C[C@@](C)(OC)[C@@H](O)[C@H](C)O2)[C@H](C)[C@@H](O[C@@H]2O[C@H](C)C[C@H](N(C)C)[C@H]2O)[C@](C)(OC)C[C@@H](C)C(=O)[C@H](C)[C@@H](O)[C@]1(C)O	inactive
COc1ccc(OCC(=O)Nc2cc(-c3nc4ccccc4s3)ccc2C)cc1	0.379 µM (active)
COC(=O)Cc1cccc(NC(=O)C2=C(C)NC(Nc3nc4ccccc4o3)=NC2c2ccccc2Cl)c1 (centres undefined)	9.52 µM (active)
CCOc1ccc(CCNC(=O)CCCn2nc(C)c3sc4ccccc4c3c2=O)cc1OCC	2.68 µM (active)
Cc1ccnc(NC(c2cc(C)ccc2O)c2ccc3cccnc3c2O)c1 (centres undefined)	23.9 µM (active)
Cc1ccc([S+](=O)([O-])NC2(c3ccccc3)CCCCC2)cc1	2.68 µM (active)
CC(C)c1ccc(NC(=O)CSC2=Nc3ccccc3C3=NC(CC(=O)NC4CCCCC4)C(=O)N23)cc1 (centres undefined)	12 µM (active)
CC1=C(C(=O)Nc2cccc(-c3nn[nH]n3)c2)C(c2ccccc2Cl)N=C(Nc2nc3ccccc3o2)N1 (centres undefined)	0.536 µM (active)
CN[C@@H](C)C(=O)N[C@H](C(=O)N1CCC[C@H]1c1nc(C(=O)c2ccc(F)cc2)cs1)C1CCCCC1	inactive
C[C@@H]1C[C@H]2[C@@H]3C[C@H](F)C4=CC(=O)C=C[C@]4(C)[C@@]3(F)[C@@H](O)C[C@]2(C)[C@@]1(O)C(=O)COC(=O)C(C)(C)C	9.52 µM (active)
COc1ccc(Cl)cc1NC(=O)CN1C(=O)CSc2ccc(S(=O)(=O)N3CCCC3)cc21	0.756 µM (active)
COc1ccc(C=CC(=O)O)cc1	inactive
Cc1ccc([S+](=O)([O-])NC2CC(C)(C)CC(C)(C)C2)cc1	2.13 µM (active)
N[C@@H]1CCCCN(c2c(F)cc3c(=O)c(C(=O)O)cn(C4CC4)c3c2Cl)C1	inactive
CC(C)[C@H](N)C(=O)O	inactive
CC1=C(C(=O)Nc2nnc(C(F)(F)F)s2)C(c2ccccc2Cl)N=C(Nc2nc3ccccc3o2)N1 (centres undefined)	10.7 µM (active)
CN(CCCCCCCCCCN(C)C(=O)Oc1cccc([N+](C)(C)C)c1)C(=O)Oc1cccc([N+](C)(C)C)c1	inactive
C=CC1=C(C(=O)O)N2C(=O)[C@@H](NC(=O)/C(=N\OCC(=O)O)c3csc(N)n3)[C@H]2SC1	inactive
COc1ccc(NC(=O)CSc2nnc(NC(=O)NC3CCCCC3)s2)cc1OC	21.3 µM (active)
COC(=O)c1c(SCC(=O)Nc2ccccc2C(F)(F)F)[nH]c2ccc(Cl)cc2c1=O	1.9 µM (active)
Cc1cc2c(F)c(Oc3ncnn4cc(OC[C@@H](C)OC(=O)[C@H](C)N)c(C)c34)ccc2[nH]1	2.39 µM (active)
CCc1ccc(CNC(=O)C2CCCN(c3nnc(C)c4c(C)n(-c5ccccc5)nc34)C2)cc1 (centres undefined)	8.49 µM (active)
Oc1ccc(C2(c3ccccc3F)CCC(F)(F)CC2)cc1	2.13 µM (active)
O=C(CSc1nc2ccccc2n1Cc1cccc(Cl)c1)N1CCN(c2ccc(F)cc2)CC1	3.38 µM (active)
CN(C)S(=O)(=O)n1cc(/C=C(\NC(=O)c2ccccc2)C(=O)NCCCn2ccnc2)c2ccccc21	0.213 µM (active)
